The campaign covered roughly 47,000 compounds. About 510 (1.1%) were called active. Cut-off read from the data, not from the text of the source: active = inhibition above about 30%; inactive = the rest. The sample as a whole holds a higher share of actives than the screen did.

The record followed here is PubChem BioAssay AID1645856 (Buhrlage Lab, Dana-Farber Cancer Institute and Novartis …, 2021).

The target of the assay is Ubiquitin carboxyl-terminal hydrolase 10 (Homo sapiens) (UniProt Q14694). Briefly: inhibitors of human USP10 deubiquitinase (AID 1645856). The settings on record: purified USP10, Ub-rhodamine fluorescence, 60 min; at 20 µM; hits give high values.
Ubiquitin carboxyl-terminal hydrolase 10 (Homo sapiens), sequence (Q14694 whole entry, looked up): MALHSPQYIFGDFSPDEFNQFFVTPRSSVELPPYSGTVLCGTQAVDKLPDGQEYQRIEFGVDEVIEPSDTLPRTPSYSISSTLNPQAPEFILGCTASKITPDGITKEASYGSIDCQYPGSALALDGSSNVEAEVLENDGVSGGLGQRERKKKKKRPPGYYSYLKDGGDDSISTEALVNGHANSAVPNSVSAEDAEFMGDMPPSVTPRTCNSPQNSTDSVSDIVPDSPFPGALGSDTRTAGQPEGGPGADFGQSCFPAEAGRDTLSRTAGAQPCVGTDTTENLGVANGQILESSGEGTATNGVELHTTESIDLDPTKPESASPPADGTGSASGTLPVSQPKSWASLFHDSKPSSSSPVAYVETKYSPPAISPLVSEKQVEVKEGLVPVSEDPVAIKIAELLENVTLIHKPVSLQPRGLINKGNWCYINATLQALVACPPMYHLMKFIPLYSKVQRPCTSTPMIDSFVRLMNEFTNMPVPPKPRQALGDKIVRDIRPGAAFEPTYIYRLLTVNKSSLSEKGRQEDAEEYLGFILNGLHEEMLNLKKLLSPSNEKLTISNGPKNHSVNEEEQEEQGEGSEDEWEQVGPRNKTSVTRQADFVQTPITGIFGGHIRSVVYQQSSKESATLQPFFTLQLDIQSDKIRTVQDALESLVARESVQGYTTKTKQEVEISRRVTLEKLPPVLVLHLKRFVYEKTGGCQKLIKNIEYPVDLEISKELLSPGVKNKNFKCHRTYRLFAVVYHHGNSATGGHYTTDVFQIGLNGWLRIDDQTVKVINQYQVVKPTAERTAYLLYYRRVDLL
Broadly, the inhibition is the drop in the measured response relative to a control, in per cent. With `O=C(c1ccc(N2CCCCC2)nn1)N(Cc1ccccc1)c1ccccn1`, the inhibition was -1.8% (inactive).
`Cc1ccc(Nc2nc(NCC(=O)Nc3cc(C)ccc3C)nc(Nc3ccc(C)cc3)n2)cc1`: the inhibition is 37% (active).
`Cc1nc2c(c(C)c1CCC(=O)Nc1ccccc1F)c(=O)n(C)c(=O)n2C`: the inhibition is 32.5% (active).
Turning to `O=C(CSc1n[nH]c(-c2ccccc2Cl)n1)NCC1CCCO1` (stereo not given), the inhibition is -1.9% (inactive).
With `COc1cc(-c2nc(CC(=O)NCCc3c[nH]c4ccc(F)cc34)cs2)cc(OC)c1OC`, the inhibition is -1.95% (inactive).
Consider `O=C1CCCC2=C1C(c1ccc(C(=O)O)cc1)n1ncc(C(=O)Nc3ccc(F)cc3)c1N2` (stereo not given), for which the inhibition was -5.67% (inactive).
As for `CCCCN(C)c1ccc2nnc(CCc3nc(-c4cc(OC)cc(OC)c4)no3)n2n1`, the figure is -5.1% (inactive); as for `COc1cccc(CNC(=O)c2ccc3c(=O)nc4c(-c5ccccc5)n[nH]n4c3c2)c1`, 17.4% (inactive); as for `COc1ccccc1C(=O)Nc1cccc(Oc2ccccc2)c1`, 11.9% (inactive).
As for `Oc1cccc2nc3c(O)cccc3nc12`, the figure is 41.5% (active).
As for `CCOc1ccccc1NC(=O)Cc1cccs1`, the figure is 1.12% (inactive); as for `COc1ccc(NS(=O)(=O)c2cc(NC(=O)COc3ccccc3F)ccc2OC)cc1`, 3.65% (inactive).
In the case of `O=S(=O)(c1cccc2nonc12)N1CCC(n2cccc2)CC1`, the inhibition was -1.8% (inactive).
Regarding `c1ccc(OCCn2nc(C3CCN(C4CCOCC4)CC3)c3nccnc32)cc1`, the inhibition was -0.0392% (inactive).
Regarding `COc1ccccc1CN1CCC2(CC1)NC(=O)C(CC(C)C)NC2=O` (stereo not given), the inhibition is 0.757% (inactive).
`Cn1c(N2CCN(C(=O)c3ccc(F)cc3)CC2)cc(=O)n(C)c1=O`: the inhibition is -3.62% (inactive).
`Cc1cc2nc(N3CCOCC3)n(CC(=O)Nc3ccccc3F)c(=O)c2n1C`: the inhibition is -1.21% (inactive).
`Cn1c(C2CCN(C(=O)Nc3ccc4c(c3)CCC4)C2)nc2cccnc21` (stereo not given): the inhibition was -0.116% (inactive).
Take `CN(C)c1nc(C2CCN(C(=O)c3ccccc3)CC2)cn2nccc12`: the inhibition is -1.26% (inactive).
Regarding `Cc1ccc(Cn2cc(-c3noc(-c4ccccn4)n3)nn2)cc1`, the inhibition is 7.3% (inactive).
Turning to `CCc1noc(-c2ccnc(-n3ncc(C(=O)N4CCC(C)CC4)c3C)c2)n1`, the inhibition was -0.304% (inactive).
With `O=C(NCC1CCCO1)c1[nH]c2ccccc2c1Sc1ccc(Cl)cc1` (stereo not given), the inhibition is 0.402% (inactive).
Take `O=C1CC(c2ccc(OCc3ccccc3)cc2)c2sccc2N1` (stereo not given): the inhibition is 2.63% (inactive).
Turning to `O=C(CN1CCCN(c2cc(-c3ccc(N4CCOCC4)cc3)ncn2)CC1)N1CCOCC1`, the inhibition is -2.74% (inactive).
Turning to `FC(F)(F)c1cccc(CN2CCCn3c(nc4ccccc43)C2)c1`, the inhibition is -0.144% (inactive).
For the molecule `c1ccc(-c2ccc(NCc3ccc4c(c3)OCO4)nn2)cc1`, the inhibition is 3.9% (inactive).
Consider `Cc1ccc(S(=O)(=O)N2CCCC2C(=O)N2CCN(c3cccc(Cl)c3)CC2)cc1` (stereo not given), for which the inhibition was 1.5% (inactive).
Consider `COc1ccc(-c2noc(-c3ccc(N(C)Cc4ccco4)nn3)n2)cc1`, for which the inhibition is 0.989% (inactive).
In the case of `O=C(Nc1nnc(-c2cccc([N+](=O)[O-])c2)o1)C1CCN(S(=O)(=O)c2ccc3c(c2)CCC3)CC1`, the inhibition was 46.7% (active).
For the molecule `CCOc1nccnc1N1CCC(N(C)S(=O)(=O)C2CC2)C1` (stereo not given), the inhibition was 1.55% (inactive).
In the case of `Fc1ccccc1CSc1nnc(C2CCNCC2)o1`, the inhibition was -2.32% (inactive).
`CCN1C(=O)[C@H]2CN(C(C)=O)C[C@H]2C12CCN(C(=O)NCCc1ccc(OC)cc1)CC2`: the inhibition was 0.803% (inactive).
Regarding `CCCCCCSc1ncnc2c1sc1nc(-c3ccccc3)c3c(c12)CC(C)(C)OC3`, the inhibition is -3.17% (inactive).
Regarding `O=C(CNC1CCCc2ccccc21)Nc1cc(S(=O)(=O)N2CCCCC2)ccc1Cl` (stereo not given), the inhibition is 1.62% (inactive).
Consider `O=C(NCCc1ccccc1)c1ccc2c(=O)n(Cc3ccco3)c(=O)n(Cc3cccc([N+](=O)[O-])c3)c2c1`, for which the inhibition is 73.1% (active).
In the case of `Cc1ccc(C2c3[nH]c4ccccc4c3C[C@H]3C(=O)N(c4ccccc4C(=O)NC4CCCCC4)C(=O)N23)cc1` (stereo not given in full), the inhibition was -9.46% (inactive).
Turning to `CO[C@@H](/C(C)=C/C=C/C(C)=C/c1coc(C)n1)[C@@H](C)[C@@H]1C[C@H](O)[C@@]2(C)O[C@@H]2/C=C/[C@@H](C)[C@H](O)C[C@H](CC(=O)O)C/C=C/C(=O)O1`, the inhibition is -8.33% (inactive).
Turning to `Cc1ccc(NC(=O)CCOc2ccccc2)cc1S(=O)(=O)Nc1ccccc1Cl`, the inhibition was 30.4% (active).
With `O=c1ccc(S(=O)(=O)N2CCOCC2)cn1Cc1ccccc1`, the inhibition was -0.385% (inactive).
Turning to `COCCNC(=O)c1cccc(C2CCCN(C(=O)Nc3ccccc3)C2)c1` (stereo not given), the inhibition was 6.54% (inactive).
To `COC(=O)COc1cccc2c(=O)n(CC(=O)N3CCc4ccccc43)ccc12` belongs 2.69% (inactive).
On to `O=C(c1ccccc1Cl)N(c1ccccn1)c1ccccn1`, for which the inhibition is -2.33% (inactive).
On to `C=C1CCC2[C@](C)(CCC[C@]2(C)C(=O)OC)[C@H]1CCc1ccoc1C[N+](C)(C)Cc1ccccc1` (stereo not given in full), for which the inhibition was -1.66% (inactive).
In the case of `Cc1cccc(CNC(=O)C2CCc3nc(N4CCOCC4)ncc3C2)c1` (stereo not given), the inhibition is -3.24% (inactive).
Turning to `O=C(c1ccccc1)c1ccc(NC2CCCc3ccccc32)c([N+](=O)[O-])c1` (stereo not given), the inhibition is -3.29% (inactive).
Consider `Cc1c(C2CCN(C(=O)NCc3ccccc3)CC2)noc1N`, for which the inhibition is -2.52% (inactive).
With `COc1cnc(CSc2ccccc2)cc1OCC(=O)Nc1ccc2c(c1)OCO2`, the inhibition was 0.813% (inactive).
For the molecule `CC(C)NC(=O)c1cc(-c2cnc(-c3ccnn3C)nc2)cn1CC1CC1`, the inhibition is -0.689% (inactive).
As for `O=C(NCC1CCCO1)c1ccccc1N1C(=O)[C@@H]2Cc3c([nH]c4ccccc34)C(c3cccc(Cl)c3)N2C1=O` (stereo not given in full), the inhibition was -2.66% (inactive).
Turning to `CC1=C(C(=O)OCCOc2ccccc2)C(c2ccccc2OC(C)C)NC(=O)N1` (stereo not given), the inhibition was 5.16% (inactive).
Regarding `O=C(NCc1ccc2c(c1)OCO2)c1cn(-c2cccc(Cl)c2)nn1`, the inhibition was 28.3% (inactive).
To `COc1ccc(CNC2C3=C(CCCC3)C(=O)N2CCc2ccc(Cl)cc2)cc1` (stereo not given) belongs -0.147% (inactive); to `Cc1ncccc1Oc1nccnc1C1CCNCC1`, 0.116% (inactive).
Turning to `Cc1ccc(CN2C(=O)C(CC(=O)Nc3ccccc3F)n3c2nc2ccccc23)cc1` (stereo not given), the inhibition is 6.51% (inactive).
Consider `CC(C)CN1C[C@@]23CN(C(=O)NCCc4ccc(F)cc4)C[C@@H](C[C@@H]2S1(=O)=O)O3`, for which the inhibition is 3.62% (inactive).
